Reference: PubChem BioAssay (NCI)
About 79,000 compounds went through this panel and 15% of them were active in at least one assay; those are over-represented in the sample as a whole. Cut-off read from the data, not from the text of the source: active = growth inhibition above about 70%; inactive = the rest.

Key:
[1] = NCI Yeast Anticancer Drug Screen. Data for the rad50 strain (AID 155);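 note: 0% = growth of vehicle-only cultures of the same strain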; conditions: S. cerevisiae rad50 strain growth inhibition; at 50.0 µM; hits give high values
In short: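 Readout: growth inhibition relative to vehicle-treated cultures. Compound exposure was carried out in a genetically defined yeast strain deficient in DNA damage repair.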

[2] = NCI Yeast Anticancer Drug Screen. Data for the mec2-1 strain (AID 157); conditions: S. cerevisiae mec2-1 strain, at 50.0 µM, hits give high values
In short: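 Cells of the genetically defined mec2-1 yeast strain are incubated with test compound. Inhibition of growth is calculated against vehicle-treated controls.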

[3] = NCI Yeast Anticancer Drug Screen. Data for the sgs1 mgt1 strain (AID 161);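 note: 0% = growth of cultures given vehicle only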; conditions: S. cerevisiae sgs1 mgt1 strain, at 50.0 µM, hits give high values
In short: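 Inhibition of yeast growth, normalised to vehicle-treated controls, is reported for a strain bearing genetic alterations in DNA damage repair.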

[4] = NCI Yeast Anticancer Drug Screen. Data for the cln2 rad14 strain (AID 165);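 note: 0% = growth equal to vehicle treated cultures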; conditions: S. cerevisiae cln2 rad14 strain, at 50.0 µM, hits give high values
In short: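 The screen exposed genetically defined yeast (cln2 rad14) to test compounds and scored growth inhibition relative to vehicle-treated controls.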

[5] = NCI Yeast Anticancer Drug Screen. Data for the bub3 strain (AID 167); conditions: S. cerevisiae bub3 mutant strain, at 50.0 µM, hits give high values
In short: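 Readout: yeast growth inhibition, expressed relative to vehicle-only wells. The test organism is a mutant strain from a panel with lesions in DNA repair or checkpoint genes.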

[6] = NCI Yeast Anticancer Drug Screen. Data for the mlh1 rad18 strain (AID 175); conditions: S. cerevisiae mlh1 rad18 strain growth inhibition; at 50.0 µM; hits give high values
In short: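 Compound-treated yeast growth, normalised to vehicle controls. Strain bears defined DNA repair mutations.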

Measured: growth inhibition

CN(C)C(=O)NO
inactive: [1] -32% | [2] -26.1% | [3] -11.8% | [4] -19.8% | [5] -3.3% | [6] -28.4%

CCOC(=O)C(C#N)S(C)(=O)=O (stereo not drawn)
inactive: [1] 4.55% | [2] -6.55% | [3] 1.9% | [4] -35.3% | [5] -12.1% | [6] -1.6%

O=C1OC(=O)c2ccc([N+](=O)[O-])c3c(C(=O)O)ccc1c23
inactive: [1] 5.1% | [2] -19.2% | [3] -22.9% | [4] -1.65% | [5] 2.55% | [6] 2.85%

CC(=O)OCC1OC(n2c(N)c(C#N)c(-c3ccccc3)c(C#N)c2=S)C(OC(C)=O)C(OC(C)=O)C1OC(C)=O (stereo not drawn)
inactive: [1] 13.4% | [2] 11.2% | [3] -21.9% | [4] -8.8% | [5] -14.7% | [6] -60.2%

O=C(O)c1cccc(N=Nc2ccccc2)c1O
inactive: [1] 22.1% | [2] -12.4% | [3] 4.65% | [4] -7.1% | [5] 6.05% | [6] 10.7%

C=CC1=C(C)C2=NC1=CC1=NC(=CC3=C(C)C4=C(O)C(C(=O)OC)C(=C5NC(=C2)C(C)C5CCC(=O)OC)C4=N3)C(CC)=C1C (stereo not drawn)
inactive: [1] 10.1% | [2] 11.3% | [3] -48.8% | [4] 7.95% | [5] 4.95% | [6] -12.5%

CN1CCCCC(C#N)(c2ccccc2)CC1 (stereo not drawn)
inactive: [1] -5.25% | [2] 14.1% | [3] 7.85% | [4] -2.2% | [5] 0.8% | [6] 21.4%

CN=C1SC(C)(C)NN1C
inactive: [1] 9.2% | [2] 1.85% | [3] 4.35% | [4] -32% | [5] -6.4% | [6] 12.8%
